This note sets out measurements from PubChem BioAssay.

Test [1] in a line: inhibitors of TNFa-induced NFkB p65 translocation, primary screen, imaging, HUVEC, MLSMR starter and 10KST1 sets (AID 438).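 Also: compound added about 3h40 before a 20 min TNFalpha stimulation.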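 As to inhibition: signal is the nuclear over cytoplasmic p65 intensity ratio per well.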 To be noted: HUVEC TNFa-induced p65 nuclear translocation; cell count: measured here: nuclei count (cytotoxicity indicator), at 2.08 µM; inhibition: at 2 µM, stronger effect = higher value, 0% TNFa-plus-vehicle, 100% no-TNFa wells.
Test [2] in a line: reduction of polyQ htt aggregates in cells – imaging, exon1htt(103Q)mCFP cells, high-content imaging, primary screen (AID 483;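 active = visual image review flags a hit and inhibition of aggregation exceeds 20%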;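 also: compound exposure lasted 3 days before fixation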;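 as to nuclei count: percent of the per-plate median nuclei count of sample wells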). To be noted: exon1htt(103Q)mCFP cell line, aggregate imaging, at 2 µM; inhibition of aggregation: stronger effect = higher value; nuclei count: measured here: cell count, toxicity.
Test [3] can be described thus: endothelial E-selectin expression blockers – imaging, HUVEC, immunofluorescence, MLSMR starter and 10KST1 sets, primary screen (AID 487;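 active = visually confirmed hit in the image check and inhibition above 20%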;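 as to inhibition: signal is fraction of cell area covered by stained E-selectin grains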;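 as to nuclei count: 100% = median nuclei count of all wells on the same plate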). To be noted: HUVEC TNFalpha-induced E-selectin immunofluorescence imaging, at 2 µM; inhibition: stronger effect = higher value; nuclei count: measured here: cell number, toxicity.
The target of test [4] is Voltage-gated potassium channel subunit beta-2 (Rattus norvegicus) (UniProt P62483). Description: inhibitors of rat Kvbeta2 reductase activity – biochemical, NADPH fluorescence, primary screen (AID 622;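 active = fluorescence slope higher than the sample average by over 3 SD, cut at about -0.22 in these data, passing the limit was not always enough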;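 also: slope of raw intensity against log time taken from 70 to 1610 s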). To be noted: recombinant KvBeta, 4-cyanobenzaldehyde reduction, at 10 µM, stronger effect = higher value.
For test [5] the target is unchanged. Nature of the test: enhancers of rat Kvbeta2 NADPH turnover – biochemical, NADPH fluorescence, primary screen (AID 623;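 active = NADPH fluorescence slope more negative than the mean of all samples by about 3 SD, 99.7% confidence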;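 also: fluorescence intensity change per second fitted from 20 to 320 s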). The settings on record: Recombinant KvBeta, NADPH fluorescence decrease slope, 10 min; at 10 µM; stronger effect = lower value.
In test [6] the target is Alpha-2C adrenergic receptor (Homo sapiens) (UniProt P18825). Description: compounds altering alpha2C-coupled GIRK flux – cell-based, HEK293 alpha2C/GIRK1/2, thallium flux, primary screen (AID 624;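 active = fluorescence slope after compound addition differing from the mean of all screened samples at 99.7% confidence, in either direction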;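 also: slope of fluorescence ratio to pre-addition baseline per second over 15 to 24 s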). To be noted: thallium flux BTC fluorescence, at 10 µM, actives lie on both sides.
Test [7] can be described thus: blockers of RIG-like receptor reporter activation – cell-based, Sendai virus stimulus, luciferase, 10K MLSCN set, TLR/RLR signaling modifier project, primary screen (AID 602276;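 active = inhibition at or above 50% at 10 µM; inactive = inhibition below 50%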;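 also: firefly luciferase from ISG56 promoter only with Renilla not read in this screen; 0% = Sendai virus plus DMSO and 100% = medium plus DMSO without virus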). The settings on record: HEK293 RL24 IRF3 luciferase reporter, at 10 µM, stronger effect = higher value. For orientation: Reporter assays use an easily measured gene product as a stand-in for the process of interest.

Test [8] in a line: TLR3 IRF3 reporter activation blockers – cell-based, poly I:C stimulus, luciferase, 10K MLSCN set, primary screen (AID 602277;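 active = inhibition of the reporter signal at or above 50%; inactive = inhibition below 50%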). To be noted: HEK293-TLR3 RL24 IRF3 luciferase reporter, at 10 µM, stronger effect = higher value.

In general, inhibition refers to the relative decrease from the control value, in per cent.

Active and inactive are the calls of the source.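 The calls were made as follows, unless noted: active = inhibition above 20% together with a positive visual image hit; inconclusive = visual image hit but inhibition not above 20%; inactive = no visual image hit.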

Chain of Voltage-gated potassium channel subunit beta-2 (Rattus norvegicus) (P62483 whole entry, looked up): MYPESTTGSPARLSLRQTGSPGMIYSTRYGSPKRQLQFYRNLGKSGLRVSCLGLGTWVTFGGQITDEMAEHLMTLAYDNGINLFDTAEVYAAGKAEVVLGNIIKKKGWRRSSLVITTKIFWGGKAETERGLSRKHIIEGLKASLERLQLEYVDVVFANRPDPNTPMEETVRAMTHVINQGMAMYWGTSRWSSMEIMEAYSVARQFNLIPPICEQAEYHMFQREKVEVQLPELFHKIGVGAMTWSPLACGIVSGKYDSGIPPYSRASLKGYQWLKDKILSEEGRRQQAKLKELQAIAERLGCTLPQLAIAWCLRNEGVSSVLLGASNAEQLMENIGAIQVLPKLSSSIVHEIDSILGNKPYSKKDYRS
Chain of Alpha-2C adrenergic receptor (Homo sapiens) (P18825 whole entry, looked up): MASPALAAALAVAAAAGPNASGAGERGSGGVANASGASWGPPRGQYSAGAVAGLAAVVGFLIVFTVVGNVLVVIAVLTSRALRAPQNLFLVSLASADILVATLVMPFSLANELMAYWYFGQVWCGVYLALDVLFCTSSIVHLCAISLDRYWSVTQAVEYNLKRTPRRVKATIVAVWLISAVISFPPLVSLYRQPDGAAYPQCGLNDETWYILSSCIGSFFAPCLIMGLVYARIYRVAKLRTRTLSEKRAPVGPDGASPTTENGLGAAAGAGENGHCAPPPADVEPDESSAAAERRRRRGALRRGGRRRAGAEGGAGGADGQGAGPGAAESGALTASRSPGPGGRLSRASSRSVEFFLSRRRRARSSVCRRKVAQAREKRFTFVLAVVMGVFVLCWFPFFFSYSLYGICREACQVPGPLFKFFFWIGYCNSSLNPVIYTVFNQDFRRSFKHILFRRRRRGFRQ

Consider `COc1ccc(-n2ccnc2SCC(=O)NCc2ccc3c(c2)OCO3)cc1`, for which the cell count in test [1] was found to be 495. In addition, the inhibition was 0.2% (inactive) in test [1], -80% (inactive) in test [3], 11.9% (inactive) in test [7] and 32.1% (inactive) in test [8]. The inhibition of aggregation in test [2] is -17.1% (inactive). Moreover, the results for the nuclei count in test [2] and in test [3] were 110% and 123%, respectively. For the same molecule, the fluorescence slope in test [4] was -0.596 (inactive). Besides, in test [5], the NADPH fluorescence slope was -2.8e-06 (inactive). Also, the slope in test [6] is 0.006 (inactive).
As to `CC(=O)Nc1ccc(NC(=O)Cn2cc3c(n2)CCC(C)C3)cc1` (stereo not given), in test [1], the cell count came out at 549. The inhibition in test [1] was -6.3% (inactive); in test [3] it was -58.6% (inactive); in test [7] it was 16.6% (inactive); in test [8], 23% (inactive). For the same molecule, the inhibition of aggregation in test [2] was 3.5% (inactive). For the same molecule, the nuclei count was 95.1% in test [2] and 103% in test [3]. The fluorescence slope in test [4] is -0.284 (inactive). In addition, in test [5], the NADPH fluorescence slope is -4.3e-05 (inactive). In test [6], the slope was 0.00496 (inactive).
`CCCc1ccc(Oc2cn[nH]c2-c2ccc(O)c(C)c2O)cc1`: in test [1], the cell count turned out to be 679. The inhibition in test [1] was 5.8% (inactive); in test [3] it was 16% (inactive); in test [7], -1.06% (inactive); in test [8], -27.9% (inactive). Moreover, the inhibition of aggregation in test [2] is 11% (inactive). Moreover, the nuclei count in test [2] is 98%; in test [3], 104%. Further, the fluorescence slope in test [4] is -0.602 (inactive). Besides, in test [5], the NADPH fluorescence slope is -1.2e-05 (inactive). For the same molecule, the slope in test [6] was 0.00642 (inactive).
`COC(=O)c1[nH]c2ccc(F)cc2c1NS(=O)(=O)c1ccc(OC)cc1OC`: in test [1], the cell count amounted to 682. For the same molecule, the inhibition was -11% (inactive) in test [1], -80.2% (inactive) in test [3], 16.7% (inactive) in test [7] and 45.4% (inactive) in test [8]. The inhibition of aggregation in test [2] was -3.2% (inactive). For the same molecule, the values for the nuclei count in test [2] and in test [3] were 106% and 152%, respectively. Also, the fluorescence slope in test [4] was -0.598 (inactive). Further, the NADPH fluorescence slope in test [5] was -5.6e-05 (inactive). In test [6], the slope was 0.00552 (inactive).
`COc1cc(OC)nc(NC(=O)CSc2nc3ccccc3o2)n1`: the cell count in test [1] was found to be 740. In addition, the inhibition in test [1] is -0.3% (inactive); in test [3] it was -18.2% (inactive); in test [7] it was 12.8% (inactive); in test [8], -3.75% (inactive). For the same molecule, the inhibition of aggregation in test [2] was -30.6% (inactive). In addition, the nuclei count was 102% in test [2] and 107% in test [3]. For the same molecule, the fluorescence slope in test [4] was -0.609 (inactive). Also, the NADPH fluorescence slope in test [5] was -2.6e-05 (inactive). Besides, the slope in test [6] is 0.00329 (inactive).
For `COc1ccc(-c2nnc(SCC(=O)c3cc(C)n(Cc4cccs4)c3C)o2)cc1`, the cell count in test [1] was found to be 497. In addition, the inhibition in test [1] is -13.7% (inactive); in test [3] it was -129% (inactive); in test [7] it was -5.7% (inactive); in test [8], -11.8% (inactive). The inhibition of aggregation in test [2] was -13.1% (inactive). Further, the nuclei count is 97.7% in test [2] and 161% in test [3]. Also, in test [4], the fluorescence slope was -0.559 (inactive). The NADPH fluorescence slope in test [5] was 5.5e-05 (inactive). Further, in test [6], the slope was 0.00615 (inactive).
Consider `CCOC(=O)c1cnc2c(OC)cccc2c1N1CCN(c2ccc(OC)cc2)CC1`, for which the cell count in test [1] stood at 158. Further, the inhibition was -4.9% (inactive) in test [1], 2.9% (inactive) in test [3], 19.3% (inactive) in test [7] and 24.8% (inactive) in test [8]. For the same molecule, the inhibition of aggregation in test [2] is 16.9% (inactive). In addition, the values for the nuclei count in test [2] and in test [3] were 72.9% and 80.4%, respectively. Besides, in test [4], the fluorescence slope is -0.577 (inactive). Further, the NADPH fluorescence slope in test [5] is -4.5e-05 (inactive). In addition, the slope in test [6] was 0.00543 (inactive).
`CCOC(=O)N1CCC(NC(=O)c2ccc(CS(=O)(=O)c3c(Cl)cccc3Cl)o2)CC1`: the cell count in test [1] turned out to be 608. In addition, the inhibition in test [1] was -3.7% (inactive); in test [3], -44.1% (inactive); in test [7] it was 16.5% (inactive); in test [8] it was 0.288% (inactive). In addition, in test [2], the inhibition of aggregation is 10.7% (inactive). Besides, the nuclei count turned out to be 94.3% in test [2] and 104% in test [3]. For the same molecule, the fluorescence slope in test [4] was -0.611 (inactive). Moreover, the NADPH fluorescence slope in test [5] was 2.7e-05 (inactive). The slope in test [6] was 0.00587 (inactive).
Regarding `C=CCN1C(=O)C2(C(C#N)=C(N)Oc3n[nH]c(CCC)c32)c2ccccc21` (stereo not given), the cell count in test [1] came out at 389. For the same molecule, the inhibition is 3.2% (inactive) in test [1], -37.6% (inactive) in test [3], 11.3% (inactive) in test [7] and 16.8% (inactive) in test [8]. Also, in test [2], the inhibition of aggregation was -32.8% (inactive). The nuclei count in test [2] was found to be 95.3%; in test [3] it was 114%. In addition, the fluorescence slope in test [4] was -0.625 (inactive). In test [5], the NADPH fluorescence slope was -3.8e-05 (inactive). Moreover, the slope in test [6] is 0.00735 (inactive).
Take `CCOC(=O)CN1C(=O)C2(OCCCO2)c2ccccc21`: the cell count in test [1] is 595. The inhibition in test [1] is -18.5% (inactive); in test [3] it was -39.6% (inactive); in test [7], 1.67% (inactive); in test [8] it was 18.4% (inactive). Further, the inhibition of aggregation in test [2] is 3.3% (inactive). Moreover, the nuclei count in test [2] is 115%; in test [3], 96.5%. Also, the fluorescence slope in test [4] was -0.454 (inactive). In addition, the NADPH fluorescence slope in test [5] is -0.000151 (inactive). In addition, the slope in test [6] was 0.00617 (inactive).
